Data reported in PubChem BioAssay (NCI).
About 83,000 compounds went through this panel and 20% of them were active in at least one assay; those are over-represented in the sample as a whole.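 For each line, cells grew in 96-well plates with the test compound present at a single concentration for 48 hours.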 A number with no mark means an inactive call. The source made the active and inactive calls. How the source made its calls: active means growth percent below 10; inactive means the rest.

How the values were obtained:
Test in all cases: NCI-60 one-dose screen, 48 h (100 = growth as untreated, 0 = no growth, -100 = all killed)
Settings in all cases: 10 µM unless noted
[1] = tested on: HCT-15 colon
[2] = tested on: HT29 colon
[3] = tested on: SNB-75 CNS
[4] = tested on: SNB-19 CNS
[5] = tested on: U251 CNS
[6] = tested on: PC-3 prostate
[7] = tested on: SK-MEL-5 melanoma
[8] = tested on: UACC-62 melanoma
[9] = tested on: LOX IMVI melanoma
[10] = tested on: SK-MEL-28 melanoma
[11] = tested on: SK-MEL-2 melanoma
[12] = tested on: EKVX NSCLC
[13] = tested on: SN12C renal
[14] = tested on: UO-31 renal
[15] = tested on: TK-10 renal
[16] = tested on: ACHN renal
[17] = tested on: CAKI-1 renal
[18] = tested on: A498 renal
[19] = tested on: CCRF-CEM leukemia
[20] = tested on: MOLT-4 leukemia

Structure (SMILES)	growth [1]	growth [2]	growth [3]	growth [4]	growth [5]	growth [6]	growth [7]	growth [8]	growth [9]	growth [10]	growth [11]	growth [12]	growth [13]	growth [14]	growth [15]	growth [16]	growth [17]	growth [18]	growth [19]	growth [20]
CC(=O)O[C@H]1CC[C@@]2(C)C(=CC[C@@H]3[C@@H]2CC[C@]2(C)C(Cl)=C(c4nc5ccc(Cl)cn5c4NC(C)(C)C)C[C@@H]32)C1	100%	102%	76.4%	85.1%	88.5%	82.9%	95.2%	73.6%	89.8%	94.4%	99.9%	88.1%	97.7%	86.6%	89.3%	92.1%	65.1%	92.8%	92.3%	101%
Cc1ccc(C2=Nc3c(N)nc(N)nc3NC(c3cccc(Nc4ccnc5cc(C(F)(F)F)ccc45)c3)C2)cc1 (stereo not given)	15.2%	1.9% (active)	7.55% (active)	34.4%	12.8%	16.5%	17.6%	40.8%	-2.42% (active)	66.8%	-8.24% (active)	38.1%	39.2%	39.6%	66%	39.1%	29%	58.4%	3.36% (active)	1.92% (active)
O=C(Cn1cc(CSc2nc3ccccc3o2)nn1)Nc1ccc([N+](=O)[O-])cc1	106%	93.9%	79.4%	96.3%	97.9%	92%	99.1%	68.5%	94.5%	105%	106%	104%	102%	78.8%	104%	95.2%	82%	101%	105%	94.1%
Nc1n[nH]c2cccc(C#Cc3cccc(C(=O)Nc4ccc(Cl)c(C(F)(F)F)c4)c3)c12	56.4%	26%	65.7%	89.1%	69%	59.6%	46.7%	22.2%	18.1%	24.7%	39.2%	74.2%	51.7%	29.6%	91.5%	59.1%	94.5%	35.6%	35.8%	31.2%
C#CCOc1ccc(C2=NN(CCCC)C3N=C(Cl)c4ncn(CCCC)c4N23)cc1OCC#C (stereo not given)	88.9%	96.9%	83.3%	94.6%	79.6%	63.6%	89.7%	69.6%	85.8%	93.6%	101%	85.2%	91.4%	62.5%	97.8%	87.4%	74.3%	73%	78.2%	65.3%
CCOC(=O)c1ccc2c(c1)[n+](=O)c(C(C)=O)c(C(F)(F)F)n2[O-]	-36% (active)	-0.876% (active)	25.6%	17.4%	6.13% (active)	-45.7% (active)	-94.3% (active)	2.99% (active)	-59.7% (active)	27.9%	12.1%	29.1%	4.58% (active)	27.4%	40.9%	5.29% (active)	40%	12.5%	-18.1% (active)	-56.4% (active)
N#Cc1c(-c2ccc(Cl)cc2)nc(NN=Cc2cccc(Cl)c2)nc1N1CCOCC1	35.4%	40.4%	80.1%	104%	78.9%	73.5%	92.5%	98.1%	85.5%	106%	96.5%	77.7%	91.8%	53.5%	106%	74.3%	67.4%	42.2%	72.5%	53.3%
O=C(Nc1ncc(Cc2ccccc2)s1)c1ccc2c(c1)OCCO2	7.07% (active)	4.31% (active)	9.1% (active)	35.4%	14.2%	27.1%	-29.7% (active)	33.6%	10.6%	66.3%	34.5%	32.6%	34.5%	46.6%	38.8%	27.3%	17.2%	2.75% (active)	13.8%	6.38% (active)
CNc1nc2ncc(-c3c(C)noc3C)cc2n1Cc1ccccc1	51.2%	31.8%	0.561% (active)	59.3%	61%	32.2%	47.9%	17%	32.5%	57.4%	67.4%	62.6%	71.1%	21.3%	24.3%	42.1%	36.7%	0.868% (active)	50.5%	48.9%
COc1cccc2cc(N(C)c3ncnc4ccccc34)ccc12	11.1%	2.77% (active)	34.8%	31.8%	11%	5.88% (active)	-32.4% (active)	23.4%	15.5%	33.3%	30.1%	43.8%	20.9%	25.4%	51%	6.07% (active)	10.8%	-7.44% (active)	22%	16.8%
O=C1C(Nc2ccc(Br)cc2)=C(I)C(=O)c2ncccc21	6.76% (active)	54.7%	26.4%	68.3%	32%	39.3%	-17.7% (active)	9.48% (active)	-3% (active)	63.7%	79.2%	77.6%	1.34% (active)	-38.4% (active)	70.7%	-20.1% (active)	18.6%	96%	8.63% (active)	-2.02% (active)
CCOC(=O)C1=C(C)N(C)C(=O)N(C)C1c1ccccc1 (stereo not given)	102%	97.8%	79.2%	93.8%	99.3%	92.7%	93.3%	86.7%	96.1%	124%	106%	97.2%	91.6%	78.7%	106%	95.9%	90.6%	86.8%	86.6%	104%
Cn1ncc(CC(=O)O)c1-n1nnc2cc(Cl)ccc2c1=O	107%	103%	81.1%	96%	103%	103%	110%	94.8%	103%	144%	99.3%	86%	92.5%	81.1%	90.7%	94.3%	87.8%	134%	98.1%	100%
COC(=O)c1c(C)nc(C)c2c1C(=O)C(Br)=C(NCCCCO)C2=O	49.8%	19.5%	97.7%	75.3%	72.1%	62.5%	-53.4% (active)	44.2%	50.2%	102%	64.7%	62.2%	61.7%	79.7%	119%	84.7%	70.5%	115%	71.8%	79.5%
O=C1NC(=O)C(=Cc2cc(-c3ccc(Cl)cc3)n(-c3ccccc3)n2)C(=O)N1	89.4%	112%	92.4%	87.3%	96.7%	100%	96.6%	90.5%	104%	98.5%	106%	91.6%	92.5%	86.6%	88.3%	95.2%	92.8%	93.5%	92.7%	92.4%
